The supplement of paper PMC8728848
The entries come from a sample that favours the strongest signals as a whole.

Columns and labels:
Assay in all cases: glycan array binding signal (z-score within array); higher = stronger binding
Settings in all cases: glycan notation: IUPAC condensed, linker removed
[1] = biological target: Fuc(a1-2)Gal(b1-3)GalNAc(b1-4)[Neu5Ac(a2-3)]Gal(b1-4)Glc
Method in brief: (§1)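 Columns mapping to the same glycan were averaged after glycan names were converted to IUPAC-condensed notation. The data come from 3228 arrays in the Consortium for Functional Glycomics database, limited to those with an available protein sequence. Binding is reported as a within-array Z-score averaged across arrays of one protein sequence and across linkers.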

[2] = biological target: Fuc(a1-2)Gal(b1-4)[Fuc(a1-3)]GlcNAc(b1-3)GalNAc
Method in brief: as §1

[3] = biological target: Fuc(a1-2)[GalNAc(a1-3)]Gal(b1-4)[Fuc(a1-3)]GlcNAc(b1-3)GalNAc
Method in brief: as §1

[4] = biological target: Fuc(a1-3)[Gal(b1-4)]GlcNAc(b1-2)Man(a1-3)[Fuc(a1-3)[Gal(b1-4)]GlcNAc(b1-2)Man(a1-6)]Man(b1-4)GlcNAc(b1-4)GlcNAc
Method in brief: as §1

[5] = biological target: Fuc(a1-3)[Gal(b1-4)]GlcNAc(b1-2)Man(a1-3)[Fuc(a1-3)[Gal(b1-4)]GlcNAc(b1-2)Man(a1-6)]Man(b1-4)GlcNAc(b1-4)[Fuc(a1-6)]GlcNAc
Method in brief: as §1

[6] = biological target: Gal(a1-3)Gal(b1-3)GlcNAc
Method in brief: as §1

[7] = biological target: Gal(a1-4)Gal(b1-4)GlcNAc(b1-3)Gal(b1-4)Glc
Method in brief: as §1

[8] = biological target: Gal(b1-3)GlcNAc(b1-3)Gal(b1-4)GlcNAc(b1-6)[Gal(b1-3)GlcNAc(b1-3)]Gal(b1-4)Glc
Method in brief: as §1

[9] = biological target: Gal(b1-3)[Fuc(a1-4)]GlcNAc(b1-2)Man(a1-3)[Gal(b1-3)[Fuc(a1-4)]GlcNAc(b1-2)Man(a1-6)]Man(b1-4)GlcNAc(b1-4)[Fuc(a1-6)]GlcNAc
Method in brief: as §1

[10] = biological target: Gal(b1-4)GlcNAc(b1-2)Man(a1-3)Man(b1-4)GlcNAc(b1-4)GlcNAc
Method in brief: as §1

[11] = biological target: Gal(b1-4)GlcNAc(b1-2)Man(a1-3)[Gal(b1-4)GlcNAc(b1-2)Man(a1-6)]Man(b1-4)GlcNAc(b1-4)GlcNAc
Method in brief: as §1

[12] = biological target: Gal(b1-4)GlcNAc(b1-2)Man(a1-6)Man(b1-4)GlcNAc(b1-4)GlcNAc
Method in brief: as §1

[13] = biological target: Gal(b1-4)GlcNAc(b1-2)[Gal(b1-4)GlcNAc(b1-6)]Man(a1-6)[GlcNAc(b1-4)][Gal(b1-4)GlcNAc(b1-2)Man(a1-3)]Man(b1-4)GlcNAc(b1-4)GlcNAc
Method in brief: as §1

[14] = biological target: Gal3S(b1-4)GlcNAc6S
Method in brief: as §1

[15] = biological target: Gal3S6S(b1-4)GlcNAc
Method in brief: as §1

[16] = biological target: Gal6S(b1-3)GlcNAc
Method in brief: as §1

[17] = biological target: GalNAc(b1-3)GalNAc
Method in brief: as §1

[18] = biological target: Glc(a1-4)Glc(a1-4)Glc(a1-4)Glc
Method in brief: as §1

[19] = biological target: GlcNAc(a1-4)Gal(b1-4)GalNAc
Method in brief: as §1

[20] = biological target: GlcNAc(a1-4)Gal(b1-4)GlcNAc(b1-3)Gal(b1-4)GlcNAc
Method in brief: as §1

[21] = biological target: GlcNAc(b1-3)Gal(b1-3)GalNAc
Method in brief: as §1

[22] = biological target: GlcNAc(b1-3)Gal(b1-4)GlcNAc(b1-3)Gal(b1-4)GlcNAc
Method in brief: as §1

[23] = biological target: GlcNAc(b1-3)Man
Method in brief: as §1

[24] = biological target: Kdn(a2-3)Gal(b1-3)GlcNAc
Method in brief: as §1

[25] = biological target: Man(a1-2)Man(a1-3)[Man(a1-2)Man(a1-6)]Man(a1-6)[Man(a1-2)Man(a1-2)Man(a1-3)]Man(b1-4)GlcNAc(b1-4)GlcNAc
Method in brief: as §1

[26] = biological target: Neu5Ac(a2-3)Gal(b1-4)GlcNAc(b1-3)Gal
Method in brief: as §1

[27] = biological target: Neu5Ac(a2-3)Gal(b1-4)GlcNAc(b1-3)Gal(b1-4)[Fuc(a1-3)]GlcNAc
Method in brief: as §1

[28] = biological target: Neu5Ac(a2-3)Gal(b1-4)[Fuc(a1-3)]GlcNAc(b1-3)Gal(b1-4)GlcNAc
Method in brief: as §1

[29] = biological target: Neu5Ac(a2-3)Gal(b1-4)[Fuc(a1-3)]GlcNAc(b1-3)Gal(b1-4)[Fuc(a1-3)]GlcNAc(b1-3)Gal(b1-4)[Fuc(a1-3)]GlcNAc
Method in brief: as §1

[30] = biological target: Neu5Ac(a2-3)Gal(b1-4)[Fuc(a1-3)]GlcNAc(b1-3)GalNAc
Method in brief: as §1

[31] = biological target: Neu5Ac(a2-3)Gal(b1-4)[Fuc(a1-3)]GlcNAc(b1-6)[Gal(b1-3)]GalNAc
Method in brief: as §1

[32] = biological target: Neu5Ac(a2-3)Gal6S(b1-4)[Fuc(a1-3)]GlcNAc
Method in brief: as §1

[33] = biological target: Neu5Ac(a2-3)[GalNAc(b1-4)]Gal(b1-4)GlcNAc(b1-3)GalNAc
Method in brief: as §1

[34] = biological target: Neu5Ac(a2-6)Gal(b1-4)Glc
Method in brief: as §1

[35] = biological target: Neu5Ac(a2-6)Gal(b1-4)GlcNAc(b1-2)Man(a1-3)[GlcNAc(b1-2)Man(b1-4)GlcNAc(b1-2)Man(a1-6)]Man(b1-4)GlcNAc(b1-4)GlcNAc
Method in brief: as §1

[36] = biological target: Neu5Ac(a2-6)Gal(b1-4)GlcNAc(b1-2)Man(a1-6)Man(b1-4)GlcNAc(b1-4)GlcNAc
Method in brief: as §1

[37] = biological target: Neu5Ac(a2-6)GalNAc
Method in brief: as §1

[38] = biological target: Neu5Ac(a2-6)GlcNAc(b1-4)GlcNAc(b1-4)GlcNAc
Method in brief: as §1

[39] = biological target: Neu5Gc(a2-3)Gal(b1-3)GlcNAc
Method in brief: as §1

B1: Layilin (Mus musculus), Q8C351 (protein)
chain: MQPGAALQAMLLAVLLAKPRDSKGRLLSASDLDPRGGQLVCRGGTRRPCYKVIYFHDAFQRLNFEEAKETCMEDGGQLVSIETEDEQRLIEKFIENLLASDGDFWIGLKRLEEKQSNNTACQDLYAWTDGSTSQFRNWYVDEPSCGSEVCVVMYHQPSAPPGIGGSYMFQWNDDRCNMKNNFICKYHDDKPSTTPSIWPGGEATEPATPLLPEETQKEDTKETFKERREAALNLAYILIPSIPLFLLLVVTSAVCWVWICRRKREQTDPSTKEQHTIWPTPRQENSPNLDVYNVIRKQSEADLAEPRPDLKNISFRVCSGEAMPDDMSCDYENIAVNPSESGFVTLASMESGFVTNDIYEFSPDRMGRSKESGWVENEIYY
Question: Which “glycan array binding signal (z-score)” value [1] does the source give for B1 here?
Answer: -0.101

Question: And the “glycan array binding signal (z-score)” value [2]?
Answer: 4.74

Question: What about the “glycan array binding signal (z-score)” value [3] of the same binder?
Answer: 2.16

Question: And the “glycan array binding signal (z-score)” value [4]?
Answer: -0.753

Question: And the “glycan array binding signal (z-score)” value [5]?
Answer: 1.43

Question: And the “glycan array binding signal (z-score)” value [6]?
Answer: -0.17

Question: And the “glycan array binding signal (z-score)” value [7]?
Answer: 3.88

Question: And the “glycan array binding signal (z-score)” value [8]?
Answer: -0.423

Question: And the “glycan array binding signal (z-score)” value [9]?
Answer: 7.71

Question: And the “glycan array binding signal (z-score)” value [10]?
Answer: -0.41

Question: And the “glycan array binding signal (z-score)” value [11]?
Answer: -0.504

Question: And the “glycan array binding signal (z-score)” value [12]?
Answer: -0.753

Question: What about the “glycan array binding signal (z-score)” value [13] of the same binder?
Answer: -0.619

Question: What about the “glycan array binding signal (z-score)” value [14] of the same binder?
Answer: -0.103

Question: And the “glycan array binding signal (z-score)” value [15]?
Answer: -0.561

Question: What about the “glycan array binding signal (z-score)” value [16] of the same binder?
Answer: -0.243

Question: And the “glycan array binding signal (z-score)” value [17]?
Answer: -0.932

Question: And the “glycan array binding signal (z-score)” value [18]?
Answer: -0.492

Question: What about the “glycan array binding signal (z-score)” value [19] of the same binder?
Answer: -1.4

Question: And the “glycan array binding signal (z-score)” value [20]?
Answer: 5.27

Question: What about the “glycan array binding signal (z-score)” value [21] of the same binder?
Answer: 3.53

Question: What about the “glycan array binding signal (z-score)” value [22] of the same binder?
Answer: 3.11

Question: And the “glycan array binding signal (z-score)” value [23]?
Answer: 0.015

Question: What about the “glycan array binding signal (z-score)” value [24] of the same binder?
Answer: -0.719

Question: What about the “glycan array binding signal (z-score)” value [25] of the same binder?
Answer: 0.181

Question: What about the “glycan array binding signal (z-score)” value [26] of the same binder?
Answer: 0.955

Question: And the “glycan array binding signal (z-score)” value [27]?
Answer: 0.119

Question: And the “glycan array binding signal (z-score)” value [28]?
Answer: -0.212

Question: What about the “glycan array binding signal (z-score)” value [29] of the same binder?
Answer: 2.92

Question: What about the “glycan array binding signal (z-score)” value [30] of the same binder?
Answer: 1.82

Question: What about the “glycan array binding signal (z-score)” value [31] of the same binder?
Answer: 4.15

Question: What about the “glycan array binding signal (z-score)” value [32] of the same binder?
Answer: -0.666

Question: What about the “glycan array binding signal (z-score)” value [33] of the same binder?
Answer: 0.49

Question: What about the “glycan array binding signal (z-score)” value [34] of the same binder?
Answer: 0.086

Question: And the “glycan array binding signal (z-score)” value [35]?
Answer: 1.47

Question: And the “glycan array binding signal (z-score)” value [36]?
Answer: -0.392

Question: What about the “glycan array binding signal (z-score)” value [37] of the same binder?
Answer: -0.757

Question: And the “glycan array binding signal (z-score)” value [38]?
Answer: 0.077

Question: What about the “glycan array binding signal (z-score)” value [39] of the same binder?
Answer: 0.013
